Laboratory results taken from the supplement of paper PMC10849652.
The full data set covers some 8,800 targets. This sample favours those with a hit. About 0.5% of all pairs of compound and target were hits.

Key:
Experiment in all cases: log2 fold change, soluble protein after heating vs DMSO (PISA); higher = thermal stabilisation; K562 lysate, 10 uM; active = over 0.2 and 3.5 SD of the protein, either way, in both replicates (recomputed)
erlotinib = compound: C#Cc1cccc(Nc2ncnc3cc(OCCOC)c(OCCOC)cc23)c1 [erlotinib]
Outline: (§1)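 Log-two fold change in thermal stability relative to solvent controls is reported from duplicates. For each sample, crude K562 extract from dounce-homogenised pellets in PBS pH 7.4 with 1 mM MgCl2, at 1 mg/mL protein, was treated with 10 μM compound for 30 min. Aliquots heated for 3 min across 48°C-58°C were pooled, brought to 0.5% NP-40 at 4°C and cleared at 21,000xg for 90 min. The supernatant was quantified by TMTpro 16plex LC-MS/MS with channel sums equalised.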

[1] = compound: C/C(=N\NC(=O)C1=CC(=CC=C1)S(=O)(=O)N2CCOCC2)/C3=C(C=CC(=C3)Cl)O
Outline: as §1

[2] = compound: C1=CC(=CC=C1C2=NC3=C(N2)C=C(C=C3)C(=O)N)OC4=CC=C(C=C4)Cl
Outline: as §1

[3] = compound: C1=CC2=C(C=CC(=C2)/C=C\3/C(=O)NC(=NCC4=CC=CS4)S3)N=C1
Outline: as §1

[4] = compound: C1=CC2=NC=CN=C2C=C1/C=C/3\C(=O)NC(=O)S3
Outline: as §1

[5] = compound: C1=CC=C(C=C1)C2=NC(=C(N2)C3=CC=NC=C3)C4=CC(=C(C=C4)Cl)O
Outline: as §1

[6] = compound: C1=CC=C2C(=C1)C3=NNC4=CC=CC(=C43)C2=O
Outline: as §1

[7] = compound: C1CCN(C1)C(=O)NC2=CC=CC(=C2)NC3=NC=C(C(=N3)NCCC4=CN=CN4)Br
Outline: as §1

[8] = compound: C1CN(CCC1(CC2=CC=C(C=C2)Cl)N)C3=NC=NC4=C3C=CN4
Outline: as §1

IRAK-1-4 Inhibitor I = compound: C1COCCN1CCN2C3=CC=CC=C3N=C2NC(=O)C4=CC(=CC=C4)[N+](=O)[O-] [IRAK-1-4 Inhibitor I]
Outline: as §1

ibrutinib = compound: C=CC(=O)N1CCC[C@@H](n2nc(-c3ccc(Oc4ccccc4)cc3)c3c(N)ncnc32)C1 [ibrutinib]
Outline: as §1

[9] = compound: CC(=O)c1cnc2ccc(-c3cc(Cl)c(O)c(Cl)c3)nc2c1N[C@H]1CC[C@H](CN(C)C)CC1
Outline: as §1

ralimetinib = compound: CC(C)(C)Cn1c(N)nc2ccc(-c3[nH]c(C(C)(C)C)nc3-c3ccc(F)cc3)nc21 [ralimetinib]
Outline: as §1

[10] = compound: CC(C)(O)CC(=O)NCCn1ccc2ncnc(Nc3ccc(Oc4cccc(C(F)(F)F)c4)c(Cl)c3)c21
Outline: as §1

[11] = compound: CC(C)C1=C2N=C(C=C(N2N=C1)NCC3=CC=CC=C3)NCCCCCCN
Outline: as §1

[12] = compound: CC1=C(C(CC(=O)N1)C2=CC=C(C=C2)C(F)(F)F)C(=O)NC3=C(C=C4C(=C3)C=NN4)F
Outline: as §1

[13] = compound: CC1=C(C2=C(C=C1)C(=O)C3=CC=CC=C3N2CCCN)C
Outline: as §1

[14] = compound: CC1=C(C=C(C=C1)NC(=O)C2=CC(=CC=C2)C(C)(C)C#N)NC3=CC4=C(C=C3)N=CN(C4=O)C
Outline: as §1

[15] = compound: CC1=C(C=C(C=C1)NC(=O)C2=CC(=CC=C2)N(C)C)NC(=O)C3=CC=C(C=C3)O
Outline: as §1

[16] = compound: CC1=CC=C(C=C1)SC2=C3C=C(SC3=CN=C2)C(=O)N
Outline: as §1

Measured: log2 fold change

ENO1 isoform 2 (UniProt P06733)
UniProt P06733, sequence (P06733 whole entry, looked up): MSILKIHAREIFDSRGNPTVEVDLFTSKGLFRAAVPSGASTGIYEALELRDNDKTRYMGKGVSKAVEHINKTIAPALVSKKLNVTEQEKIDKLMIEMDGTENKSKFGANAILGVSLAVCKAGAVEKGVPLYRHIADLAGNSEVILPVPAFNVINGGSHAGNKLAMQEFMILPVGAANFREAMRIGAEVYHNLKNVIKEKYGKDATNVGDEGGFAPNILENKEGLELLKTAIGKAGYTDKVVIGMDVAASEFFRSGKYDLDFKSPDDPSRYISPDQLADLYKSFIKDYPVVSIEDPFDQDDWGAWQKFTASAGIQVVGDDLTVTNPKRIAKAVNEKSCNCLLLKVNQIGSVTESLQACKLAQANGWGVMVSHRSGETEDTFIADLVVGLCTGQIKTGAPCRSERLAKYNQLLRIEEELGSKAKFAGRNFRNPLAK
inactive: erlotinib -0.02 | [1] -0.039 | [2] -0.035 | [3] -0.021 | [4] -0.016 | [5] -0.003 | [6] -0.066 | [7] -0.033 | [8] 0.027 | IRAK-1-4 Inhibitor I 0.015 | ibrutinib -0.043 | [9] 0.008 | ralimetinib 0.02 | [10] -0.07 | [11] 0.028 | [12] -0.009 | [13] -0.013 | [14] 0.023 | [15] -0.002 | [16] -0.015

GAMT (UniProt Q14353)
inactive: erlotinib 0.018 | [1] -0.008 | [2] 0.033 | [3] -0.008 | [4] -0.01 | [5] -0.016 | [6] 0.036 | [7] 0.035 | [8] 0.066 | IRAK-1-4 Inhibitor I -0.001 | ibrutinib 0.029 | [9] -0.008 | ralimetinib 0.019 | [10] 0.013 | [11] -0.041 | [12] 0.071 | [13] -0.009 | [14] -0.003 | [15] -0.003 | [16] 0.005

DST (UniProt Q03001)
inactive: erlotinib 0.025 | [1] -0.035 | [2] 0.046 | [3] -0.03 | [4] -0.042 | [5] 0 | [6] -0.16 | [7] -0.046 | [8] 0 | IRAK-1-4 Inhibitor I 0.04 | ibrutinib 0.007 | [9] -0.031 | ralimetinib -0.034 | [10] -0.098 | [11] 0.021 | [12] -0.052 | [13] -0.054 | [14] 0.049 | [15] 0.063 | [16] -0.046

GCDH (UniProt Q92947)
UniProt Q92947, sequence (Q92947 whole entry, looked up): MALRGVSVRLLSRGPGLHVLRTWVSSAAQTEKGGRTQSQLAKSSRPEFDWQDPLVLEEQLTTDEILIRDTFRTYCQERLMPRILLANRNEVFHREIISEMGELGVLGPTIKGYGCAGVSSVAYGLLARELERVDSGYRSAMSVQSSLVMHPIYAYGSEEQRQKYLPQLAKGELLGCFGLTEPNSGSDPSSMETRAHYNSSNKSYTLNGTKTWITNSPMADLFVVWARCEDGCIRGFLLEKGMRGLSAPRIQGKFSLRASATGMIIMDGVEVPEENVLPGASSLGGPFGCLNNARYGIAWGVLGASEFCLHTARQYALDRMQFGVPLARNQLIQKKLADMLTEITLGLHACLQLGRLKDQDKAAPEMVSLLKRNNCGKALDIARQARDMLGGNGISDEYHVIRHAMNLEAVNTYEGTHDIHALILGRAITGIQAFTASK
inactive: erlotinib -0.038 | [1] 0.1 | [2] -0.023 | [3] 0.051 | [4] 0.089 | [5] -0.027 | [6] 0.009 | [7] 0 | [8] 0 | IRAK-1-4 Inhibitor I 0.011 | ibrutinib -0.046 | [9] 0.028 | ralimetinib -0.04 | [10] 0.014 | [11] -0.051 | [12] 0.069 | [13] -0.019 | [14] 0.086 | [15] -0.017 | [16] -0.03

GEMIN2 (UniProt O14893)
UniProt O14893, sequence (O14893 whole entry, looked up): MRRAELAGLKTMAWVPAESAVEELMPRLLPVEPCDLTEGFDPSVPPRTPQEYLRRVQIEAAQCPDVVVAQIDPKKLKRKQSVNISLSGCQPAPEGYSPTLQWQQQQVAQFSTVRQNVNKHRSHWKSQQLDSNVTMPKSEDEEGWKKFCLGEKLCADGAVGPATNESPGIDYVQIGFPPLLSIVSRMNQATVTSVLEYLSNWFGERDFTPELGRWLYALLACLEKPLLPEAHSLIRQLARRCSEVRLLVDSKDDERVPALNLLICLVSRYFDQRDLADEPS
inactive: erlotinib 0.032 | [1] 0.047 | [2] -0.001 | [3] 0.053 | [4] 0.028 | [5] 0.015 | [6] -0.11 | [7] -0.007 | [8] 0.011 | IRAK-1-4 Inhibitor I 0.05 | ibrutinib -0.044 | [9] 0.016 | ralimetinib 0 | [10] -0.11 | [11] 0.033 | [12] -0.014 | [13] -0.025 | [14] -0.045 | [15] 0.006 | [16] 0.026

GEMIN5 (UniProt Q8TEQ6)
inactive: erlotinib -0.001 | [1] 0.004 | [2] -0.012 | [3] 0.015 | [4] 0.032 | [5] -0.006 | [6] -0.034 | [7] 0 | [8] -0.006 | IRAK-1-4 Inhibitor I -0.025 | ibrutinib 0.012 | [9] -0.01 | ralimetinib 0.03 | [10] -0.001 | [11] 0.016 | [12] -0.02 | [13] -0.026 | [14] 0.005 | [15] 0.014 | [16] 0.007

GALK1 isoform 2 (UniProt P51570)
UniProt P51570, sequence (P51570 whole entry, looked up): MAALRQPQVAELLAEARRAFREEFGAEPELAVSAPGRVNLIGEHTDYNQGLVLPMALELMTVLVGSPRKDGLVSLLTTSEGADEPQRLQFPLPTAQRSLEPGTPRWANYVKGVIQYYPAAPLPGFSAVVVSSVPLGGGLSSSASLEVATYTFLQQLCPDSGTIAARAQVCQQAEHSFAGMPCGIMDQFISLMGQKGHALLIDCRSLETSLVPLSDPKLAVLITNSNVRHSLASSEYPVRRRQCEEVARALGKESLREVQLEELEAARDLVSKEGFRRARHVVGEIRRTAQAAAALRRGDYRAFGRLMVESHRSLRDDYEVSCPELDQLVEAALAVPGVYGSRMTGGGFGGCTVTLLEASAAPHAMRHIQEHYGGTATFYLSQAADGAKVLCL
inactive: erlotinib 0.021 | [1] 0.022 | [2] 0.01 | [3] -0.076 | [4] -0.024 | [5] -0.015 | [6] -0.031 | [7] 0.023 | [8] 0.058 | IRAK-1-4 Inhibitor I 0.042 | ibrutinib 0.002 | [9] 0.032 | ralimetinib -0.013 | [10] -0.001 | [11] -0.006 | [12] -0.021 | [13] -0.026 | [14] 0.002 | [15] -0.001 | [16] 0.04

FBXO22 (UniProt Q8NEZ5)
UniProt Q8NEZ5, sequence (Q8NEZ5 whole entry, looked up): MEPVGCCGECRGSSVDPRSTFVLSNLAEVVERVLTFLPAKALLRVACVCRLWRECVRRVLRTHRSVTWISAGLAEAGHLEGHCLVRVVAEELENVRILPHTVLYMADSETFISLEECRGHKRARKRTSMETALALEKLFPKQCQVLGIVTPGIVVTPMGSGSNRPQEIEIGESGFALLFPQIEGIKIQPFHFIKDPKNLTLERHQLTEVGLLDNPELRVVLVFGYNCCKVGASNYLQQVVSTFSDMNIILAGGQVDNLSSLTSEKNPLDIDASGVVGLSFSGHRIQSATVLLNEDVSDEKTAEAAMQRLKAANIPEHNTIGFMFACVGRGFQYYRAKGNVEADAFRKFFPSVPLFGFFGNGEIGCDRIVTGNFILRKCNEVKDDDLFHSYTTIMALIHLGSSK
inactive: erlotinib 0.042 | [1] -0.022 | [2] 0.048 | [3] 0.016 | [4] 0.02 | [5] -0.002 | [6] -0.01 | [7] 0.029 | [8] 0.049 | IRAK-1-4 Inhibitor I 0.007 | ibrutinib -0.03 | [9] 0.017 | ralimetinib 0.003 | [10] -0.06 | [11] -0.078 | [12] -0.026 | [13] -0.006 | [14] 0.016 | [15] 0 | [16] -0.014

EFCAB14 (UniProt O75071)
UniProt O75071, sequence (O75071 whole entry, looked up): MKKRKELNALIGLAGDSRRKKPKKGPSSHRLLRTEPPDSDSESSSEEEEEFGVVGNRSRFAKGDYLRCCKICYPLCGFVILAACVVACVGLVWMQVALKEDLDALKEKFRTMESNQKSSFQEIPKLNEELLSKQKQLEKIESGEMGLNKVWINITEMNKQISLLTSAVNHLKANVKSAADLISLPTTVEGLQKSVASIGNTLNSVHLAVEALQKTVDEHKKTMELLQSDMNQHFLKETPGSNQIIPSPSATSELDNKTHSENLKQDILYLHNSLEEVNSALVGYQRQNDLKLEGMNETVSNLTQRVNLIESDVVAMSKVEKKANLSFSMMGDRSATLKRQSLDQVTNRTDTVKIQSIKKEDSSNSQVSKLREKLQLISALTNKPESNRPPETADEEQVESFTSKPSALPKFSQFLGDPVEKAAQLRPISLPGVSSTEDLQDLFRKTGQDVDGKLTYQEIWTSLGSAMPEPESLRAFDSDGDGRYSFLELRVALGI
inactive: erlotinib 0.019 | [1] 0.115 | [2] 0.043 | [3] -0.036 | [4] -0.019 | [5] -0.042 | [6] -0.022 | [7] 0.01 | [8] 0.042 | IRAK-1-4 Inhibitor I 0.011 | ibrutinib 0.026 | [9] 0.015 | ralimetinib 0.055 | [10] -0.075 | [11] -0.045 | [12] 0.077 | [13] 0.02 | [14] 0.011 | [15] 0.016 | [16] 0.012

FYCO1 isoform 4 (UniProt Q9BQS8)
inactive: erlotinib 0.029 | [1] 0.026 | [2] 0.014 | [3] -0.01 | [4] -0.019 | [5] -0.006 | [6] -0.016 | [7] -0.013 | [8] 0.009 | IRAK-1-4 Inhibitor I 0 | ibrutinib -0.012 | [9] -0.015 | ralimetinib 0.021 | [10] -0.026 | [11] 0 | [12] 0.029 | [13] -0.019 | [14] -0.003 | [15] -0.028 | [16] 0

FXR2 (UniProt P51116)
inactive: erlotinib 0.018 | [1] 0.026 | [2] -0.01 | [3] -0.042 | [4] 0.022 | [5] -0.029 | [6] -0.092 | [7] -0.085 | [8] 0.003 | IRAK-1-4 Inhibitor I -0.075 | ibrutinib 0.027 | [9] -0.008 | ralimetinib 0.028 | [10] 0.004 | [11] 0.026 | [12] 0.024 | [13] 0.004 | [14] -0.005 | [15] -0.018 | [16] 0.011

FBXO9 (UniProt Q9UK97)
inactive: erlotinib -0.06 | [1] 0.126 | [2] 0.091 | [3] 0.013 | [4] 0.086 | [5] 0.01 | [6] -0.032 | [7] 0.019 | [8] -0.108 | IRAK-1-4 Inhibitor I -0.005 | ibrutinib 0.006 | [9] -0.014 | ralimetinib -0.046 | [10] 0.077 | [11] -0.09 | [12] 0.009 | [13] 0.019 | [14] 0.017 | [15] 0.047 | [16] 0.026

FOXK1 (UniProt P85037)
UniProt P85037, sequence (P85037 whole entry, looked up): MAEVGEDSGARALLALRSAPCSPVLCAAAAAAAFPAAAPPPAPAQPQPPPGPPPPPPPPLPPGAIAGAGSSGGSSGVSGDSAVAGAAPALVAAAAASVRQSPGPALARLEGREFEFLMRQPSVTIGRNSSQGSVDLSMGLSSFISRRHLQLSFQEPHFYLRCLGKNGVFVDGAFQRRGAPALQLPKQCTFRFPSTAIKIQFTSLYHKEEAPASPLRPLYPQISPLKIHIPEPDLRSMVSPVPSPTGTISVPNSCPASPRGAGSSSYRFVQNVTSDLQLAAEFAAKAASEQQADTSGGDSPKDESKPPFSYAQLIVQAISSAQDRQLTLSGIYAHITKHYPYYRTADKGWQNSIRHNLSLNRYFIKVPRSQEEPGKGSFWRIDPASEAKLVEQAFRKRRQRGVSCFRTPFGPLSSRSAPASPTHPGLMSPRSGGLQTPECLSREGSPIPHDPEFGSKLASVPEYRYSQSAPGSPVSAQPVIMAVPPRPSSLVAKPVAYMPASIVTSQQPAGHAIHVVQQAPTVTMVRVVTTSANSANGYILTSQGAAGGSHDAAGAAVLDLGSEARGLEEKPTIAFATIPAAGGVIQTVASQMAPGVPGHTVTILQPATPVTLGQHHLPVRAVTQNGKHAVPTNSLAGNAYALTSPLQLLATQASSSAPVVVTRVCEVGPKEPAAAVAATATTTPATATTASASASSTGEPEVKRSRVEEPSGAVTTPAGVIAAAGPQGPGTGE
inactive: erlotinib 0.014 | [1] -0.029 | [2] 0.038 | [3] 0.013 | [4] -0.057 | [5] -0.011 | [6] 0.007 | [7] -0.036 | [8] 0.013 | IRAK-1-4 Inhibitor I -0.014 | ibrutinib 0.033 | [9] 0.005 | ralimetinib 0.082 | [10] 0.063 | [11] -0.011 | [12] 0.018 | [13] 0.007 | [14] -0.025 | [15] -0.001 | [16] 0.011

GGT7 (UniProt Q9UJ14)
UniProt Q9UJ14, sequence (Q9UJ14 whole entry, looked up): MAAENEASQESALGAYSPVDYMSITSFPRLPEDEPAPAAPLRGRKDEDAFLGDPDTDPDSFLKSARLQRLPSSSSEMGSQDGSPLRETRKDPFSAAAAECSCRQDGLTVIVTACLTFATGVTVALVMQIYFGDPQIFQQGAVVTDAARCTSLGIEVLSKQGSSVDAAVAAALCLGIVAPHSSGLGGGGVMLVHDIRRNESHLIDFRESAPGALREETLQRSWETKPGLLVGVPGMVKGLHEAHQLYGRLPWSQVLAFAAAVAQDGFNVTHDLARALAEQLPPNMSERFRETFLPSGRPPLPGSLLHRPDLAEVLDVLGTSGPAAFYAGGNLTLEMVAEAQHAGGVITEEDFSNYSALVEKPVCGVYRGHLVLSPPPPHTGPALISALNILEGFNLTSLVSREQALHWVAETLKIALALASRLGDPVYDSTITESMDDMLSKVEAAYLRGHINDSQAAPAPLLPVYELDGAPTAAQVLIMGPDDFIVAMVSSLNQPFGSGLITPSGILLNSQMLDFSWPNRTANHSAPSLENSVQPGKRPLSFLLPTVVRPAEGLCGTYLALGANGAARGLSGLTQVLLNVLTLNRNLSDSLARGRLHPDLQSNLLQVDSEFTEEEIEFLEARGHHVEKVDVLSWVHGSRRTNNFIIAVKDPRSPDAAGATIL
inactive: erlotinib -0.04 | [1] 0.07 | [2] 0.021 | [3] -0.116 | [4] 0.094 | [5] -0.059 | [6] 0.018 | [7] 0.026 | [8] -0.023 | IRAK-1-4 Inhibitor I 0.027 | ibrutinib 0.019 | [9] 0.004 | ralimetinib -0.07 | [10] -0.106 | [11] -0.05 | [12] 0.003 | [13] -0.066 | [14] -0.032 | [15] 0.035 | [16] 0.017

GAPDH (UniProt P04406)
UniProt P04406, sequence (P04406 whole entry, looked up): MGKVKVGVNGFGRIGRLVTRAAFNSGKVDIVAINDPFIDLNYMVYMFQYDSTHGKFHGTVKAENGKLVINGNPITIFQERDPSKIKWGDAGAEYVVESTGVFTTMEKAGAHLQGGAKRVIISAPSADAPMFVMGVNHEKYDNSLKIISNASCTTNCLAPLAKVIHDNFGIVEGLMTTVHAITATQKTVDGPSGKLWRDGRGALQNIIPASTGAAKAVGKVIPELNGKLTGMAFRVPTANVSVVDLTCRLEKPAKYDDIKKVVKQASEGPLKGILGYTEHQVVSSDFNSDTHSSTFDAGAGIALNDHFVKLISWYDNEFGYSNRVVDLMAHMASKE
inactive: erlotinib -0.007 | [1] -0.032 | [2] 0.031 | [3] 0.006 | [4] -0.006 | [5] -0.005 | [6] 0.028 | [7] 0.027 | [8] -0.034 | IRAK-1-4 Inhibitor I 0.003 | ibrutinib 0.037 | [9] 0.021 | ralimetinib -0.006 | [10] 0.02 | [11] 0.008 | [12] -0.01 | [13] -0.008 | [14] -0.037 | [15] -0.014 | [16] 0.009

ENO2 (UniProt P09104)
UniProt P09104, sequence (P09104 whole entry, looked up): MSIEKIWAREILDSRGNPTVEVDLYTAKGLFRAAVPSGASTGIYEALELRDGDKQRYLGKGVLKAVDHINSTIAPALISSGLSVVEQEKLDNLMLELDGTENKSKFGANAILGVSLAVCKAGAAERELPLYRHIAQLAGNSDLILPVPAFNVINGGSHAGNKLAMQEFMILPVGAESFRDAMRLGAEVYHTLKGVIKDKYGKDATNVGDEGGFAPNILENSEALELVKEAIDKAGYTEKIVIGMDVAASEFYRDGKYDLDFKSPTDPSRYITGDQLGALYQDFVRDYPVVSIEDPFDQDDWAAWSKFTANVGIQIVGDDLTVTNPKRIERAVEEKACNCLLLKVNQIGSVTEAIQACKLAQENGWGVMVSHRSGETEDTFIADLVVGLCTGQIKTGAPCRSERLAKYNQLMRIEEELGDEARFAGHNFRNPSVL
inactive: erlotinib 0.013 | [1] 0.013 | [2] 0.03 | [3] -0.037 | [4] 0.056 | [5] -0.091 | [6] 0.024 | [7] 0.005 | [8] -0.02 | IRAK-1-4 Inhibitor I -0.036 | ibrutinib -0.008 | [9] -0.014 | ralimetinib 0.031 | [10] -0.051 | [11] -0.007 | [12] -0.013 | [13] -0.029 | [14] 0.035 | [15] 0.032 | [16] 0.011
